Bioassay records (PubChem)
VDR inh – Inhibitors of the vitamin D receptor (VDR): qHTS; 0.93% of 400,000 active; Potency, µM, inactives show max response, negative = inhibition, most hits filed as inhibitors; Vitamin D3 receptor (Homo sapiens), P11473; VDR-SRC2-3 peptide fluorescence polarization, 2 h; note: % is set by controls: 0 for no effect and ±100 for the full control effect
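Reagent solutions, kept cold and dark, are dispensed first; compounds are then pinned in at 23 nl, plates briefly spun, and incubated 2 h at ambient temperature. Inhibition of VDR–SRC2-3 peptide binding is read by fluorescence polarization.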
Sfp PPTase inh – qHTS Assay for Inhibitors of Bacillus subtilis Sfp phosphopantetheinyl transferase (PPTase). 4'-phosphopantetheinyl transferase ffp (Bacillus subtilis), Q9F4F7. Biochemical Sfp PPTase activity, qHTS. Potency, µM, for the others: largest response in the series, negative = inhibition, hits mostly inhibitors. 3.5% of 310,000 active. AID 1490, 2009;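 note: the enzyme is Sfp with the accession as filed and its product quenches rhodamine fluorescence; 0% = enzyme reaction without inhibitor and -100% = no enzyme wells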
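Step 1, compound plus 15 nM Sfp-PPTase, 15 min, room temperature. Step 2, add rhodamine-CoA (5 uM) and BHQ-2-YbbR (12.5 uM). Step 3, read 525/598 nm fluorescence at 0 and 30 min.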
Glioma ERSR ind – qHTS for Inducers of the Endoplasmic Reticulum Stress Response (ERSR) in Human Glioma: qHTS; U87-MG GRP78 promoter luciferase reporter, 16 h; Potency, µM, for inactives: at the top dose activation, most hits filed as activators; 0.02% of 420,000 active; AID 602332, 2012; note: series mostly up to about 76 µM; % of control where 0% means no effect; nearly all actives have a fitted effect of over 35% in size
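ERSR induction read as luciferase luminescence (Bright-Glo, 10 min at room temperature) in stably transfected human U87-MG glioma cells exposed to compounds for 16 h, using GRP78 as sensor.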
12-LOX inh – Primary qHTS assay for inhibitors of human arachidonate 12S-lipoxygenase (ALOX12): Round 2 | 1.1% of 580,000 active | purified 12hLO, xylenol orange hydroperoxide absorbance | Polyunsaturated fatty acid lipoxygenase ALOX12 (Homo sapiens), P18054 | AID 1671190, 2021 | Potency, µM (series often up to 108 µM), for inactives: at the top dose activity change, negative = inhibition, actives largely listed as inhibitors; note: % is set by controls: 0 for no effect and ±100 for the full control effect
Target sequence (P18054 whole entry, looked up): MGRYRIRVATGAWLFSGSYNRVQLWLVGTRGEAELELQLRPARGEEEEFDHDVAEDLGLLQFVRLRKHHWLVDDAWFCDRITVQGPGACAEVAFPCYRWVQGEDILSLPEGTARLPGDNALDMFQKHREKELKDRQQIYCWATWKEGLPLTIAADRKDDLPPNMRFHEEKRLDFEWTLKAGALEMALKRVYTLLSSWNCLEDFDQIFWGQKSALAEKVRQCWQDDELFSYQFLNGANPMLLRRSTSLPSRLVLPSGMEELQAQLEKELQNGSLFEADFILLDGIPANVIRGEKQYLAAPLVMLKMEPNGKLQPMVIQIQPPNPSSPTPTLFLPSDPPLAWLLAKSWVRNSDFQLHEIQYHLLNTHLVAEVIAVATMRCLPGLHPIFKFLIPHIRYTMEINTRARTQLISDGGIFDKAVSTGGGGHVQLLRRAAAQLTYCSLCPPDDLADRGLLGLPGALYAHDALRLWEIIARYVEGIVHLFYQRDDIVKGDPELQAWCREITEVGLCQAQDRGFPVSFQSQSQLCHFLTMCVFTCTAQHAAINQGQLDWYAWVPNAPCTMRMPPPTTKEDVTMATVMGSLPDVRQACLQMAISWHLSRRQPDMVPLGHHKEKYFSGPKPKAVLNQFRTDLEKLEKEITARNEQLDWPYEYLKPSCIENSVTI
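Hydroperoxide product was detected by ferrous iron/xylenol orange as the 573 to 405 nm absorbance ratio. Arachidonic acid at 40 uM (final) was turned over for 30 min at room temperature by 150 nM human 12hLO, pH 7.0 Hepes buffer, after 15 min compound preincubation.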
G9a block – qHTS Assay for Inhibitors of Histone Lysine Methyltransferase G9a; Histone-lysine N-methyltransferase EHMT2 (Homo sapiens), Q96KQ7; G9a H3K9 monomethylation, AlphaScreen, 2 h; Potency, µM (titrated, usually from 102 µM), for inactives: at the highest dose activity, negative = inhibition, hits mostly inhibitors; 8.8% of 350,000 active; note: % is set by controls: 0 for no effect and ±100 for the full control effect; nearly all actives have a fitted effect of over 75% in size
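Enzyme 20 nM + cpd, 15 min RT; add b-H3K9 pep 500 nM / SAM 20 uM; 2 h RT; anti-H3K9me1 Ab 0.5 ug/mL + SA donor / anti-rabbit acceptor beads 20 ug/mL each, 10 min; AlphaScreen read.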
Numbers without * were called inactive; ? = inconclusive; · = no result shown; [ ] = dose if it differs, or a comment. This excerpt belongs to a sample that is enriched for hits. Calls come from the whole dose curve; as a rule, active = well fitted curve in the direction sought with a large enough effect; inconclusive = small, poorly fitted or top-dose-only effect, or another doubt; inactive = no such curve, though single readings can be large; an effect the other way counts as inactive or inconclusive. Potency is the fitted concentration of half-maximal effect.

SMILES	VDR inh	Sfp PPTase inh	Glioma ERSR ind	12-LOX inh	G9a block
Cc1ccccc1NC(=O)c1cc(-c2ccco2)nc2ccccc12	-6%	·	1%	?	·
O=C(Nc1nc2c(F)cc(F)cc2s1)C1CC(=O)N(Cc2ccco2)C1 (stereo not drawn)	?	10µM*	2%	?	·
CCC(C(=O)c1ccc(Cl)cc1)C(c1ccc(Cl)cc1)C(C(=O)OC)C(=O)OC (stereo not drawn)	·	·	·	1%	·
CCOc1ccc(NC(=O)CCc2c(C)nc3cc(-c4ccc(Cl)cc4)nn3c2C)cc1	-3%	·	-9%	-9%	0.71µM*
c1coc(CNc2nc(N3CCCCC3)nc3ccccc23)c1	6%	?	-11%	-37%	?
CCCCOc1ccc(/C(O)=C2/C(=O)C(=O)N(CCCOC)C2c2ccncc2)cc1 (stereo not drawn)	-3%	7%	-3%	?	7%[12.7 µM]
NS(=O)(=O)c1ccc(NN=C2CCN(Cc3ccccc3)CC2)c([N+](=O)[O-])c1	-11%	-26%	-3%	-27%	45µM*
CC(Sc1nc2cc([N+](=O)[O-])ccc2n1-c1ccc(F)cc1)C(=O)NCc1ccc2c(c1)OCO2 (stereo not drawn)	-19%	2.2µM*	-3%	-13%	?
Cc1cc(C)n(-c2nc(C)c(C)c(=O)n2CC(=O)Nc2ccc(Cl)c(Cl)c2)n1	17%	·	-2%	-13%	4.5µM*
O=C(NCC1(N2CCOCC2)CCCCC1)c1nn(-c2ccccc2)c(=O)c2ccccc12	·	·	·	-4%	·
CC(C)Cc1cc(C(=O)N(C)C2CCCN(Cc3ccccc3F)C2)n(C)n1 (stereo not drawn)	-12%	10%	2%	6%	89µM*
Cc1ccc(-c2csc(NC(=O)c3ccc(-c4ccccc4)cc3)n2)o1	-24%	22µM*	-1%	·	-9%[59 µM]
O=C(Nc1cnn(Cc2ccc(F)cc2)c1)c1cnn2c(C(F)F)cc(-c3ccccc3)nc12	11%	14µM*	-7%	-26%	·
Cc1ccc(-n2[nH]c(CSc3nnnn3-c3ccccc3)cc2=O)cc1	·	·	·	50µM*	·
COc1ccc(C(=O)C(CCC(CNC(C)(C)C)C(=O)c2ccc(OC)cc2)CNC(C)(C)C)cc1 (stereo not drawn)	-20%	7%	-13%	-14%	-28%
N#Cc1ccc(N/N=C/c2ccccc2)c([N+](=O)[O-])c1	-19%	20%	-1%	65%	-11%
CCN1CCN(c2nc(Nc3ccc(C)c(C)c3)nc(N)c2[N+](=O)[O-])CC1	3%	11%	-2%	-27%	10µM*
O=C(O)c1ccc(/C=N/NC(=S)NCCN2CCOCC2)cc1	0%	50µM*	-3%	14%	-42%
N=c1n(CCN2CCCCC2)c2ccccc2n1CC(O)c1cccc(Br)c1 (stereo not drawn)	4%	-5%	-15%	?	50µM*
CCOC(=O)Nc1ccc(C)cc1NC(=O)OCC	-1%	17%	-5%	-1%	44%
O=C1SC(SCc2ccccc2)=N/C1=C\c1ccco1	-17%	-21%	3%	?	13µM*
CC(C)c1ccc(S(=O)(=O)Nc2cc3c(cc2NCc2ccccc2)n(C)c(=O)n3C)cc1	-1%	·	-1%	?	?
O=[N+]([O-])c1ccc2nc(-c3ccccc3)oc2c1	-5%	12%	-4%	19%	40µM*
CC(=O)/C(=C1\NC(C)(C)Cc2cc(C)c(C)cc21)c1ccccc1	·	·	·	11%	·
Cc1ccc(S(=O)C(c2ccccc2)c2ccccc2)cc1 (stereo not drawn)	0%	·	-1%	22µM*	·
SMILES	VDR inh	Sfp PPTase inh	Glioma ERSR ind	12-LOX inh	G9a block
NC(=O)C(c1ccccc1)c1ccccc1	·	·	·	83%	·
CCC(C)(C)C1CCC2(CC1)NC(=S)N(c1ccccc1)N2 (stereo not drawn)	-20%	79µM*	4%	?	8.9µM*
Oc1ccc(NCc2ccccc2OCc2ccccc2F)cc1	40µM*	?	?	251%	3.2µM*
O=C(Nc1ccccc1)c1sccc1Oc1ccc([N+](=O)[O-])cc1F	-10%	-12%	-2%	?	28µM*
CCCCOC(=O)COc1ccc2c(=O)c(Oc3cc(C)cc(C)c3)coc2c1	·	·	·	-9%	·
O=C(O)C1CCC(CNCc2ccccc2Cl)CC1 (stereo not drawn)	-1%	17%	-5%	-5%	-2%
CCc1ccc(NC(=O)N(Cc2ccc(C)cc2)Cc2cccn2-c2nnc(N3CCCC3=O)s2)cc1	5%	·	1%	-17%	-11%[59 µM]
COc1ccc(NC(=O)CC2C(=O)NCCN2C(=O)CN2CCN(c3ncccn3)CC2)cc1 (stereo not drawn)	·	·	·	1%	·
Cc1ccc2nc(SCC(=O)Nc3ccc4[nH]c(=O)[nH]c4c3)[nH]c2c1	4%	·	1%	3%	7.9µM*
CNC(=O)c1cc(-c2ccc([S+](C)(=O)[O-])cc2)cc2c1OCCN2Cc1cccnc1	·	·	·	-16%[176 µM]	·
COc1ccc2oc(C)c(C(=O)NN)c2c1	18%	-18%	-1%	0%	10µM*
O=[N+]([O-])c1ccc(CN2CCN(c3ccc(F)cc3)CC2)o1	-8%	-44%	-1%	?	?
CC(=C\c1ccccc1)/C=C1/SC(=S)N(CCC(=O)O)C1=O	-22%	?	-13%	-12%	6%[2.33 µM]
CN(C)c1ncc2c(n1)C(C)(C(=O)Nc1ccncc1)CCC2 (stereo not drawn)	·	·	·	10%[176 µM]	·
Cn1cccc1/C=N/N1CCN(Cc2cccc3ccccc23)CC1	-2%	?	0%	18µM*	25µM*
Nc1nc(Nc2ccc(F)cc2)sc1C(=O)c1ccc(Cl)cc1	·	·	·	-26%	·
CS(=O)(=O)N1CCC(C(=O)Nc2ccc(F)cc2F)CC1	-3%	-3%	1%	21%	20%[59 µM]
CCN(CC)CCCN1C(=O)C(=O)/C(=C(/O)c2ccc3c(c2)OCCO3)C1c1ccco1 (stereo not drawn)	1%	3%	-2%	?	50µM*
O=C(CCc1ncc(-c2ccc(F)cc2)o1)N1CCN(S(=O)(=O)c2ccc(F)cc2)CC1	·	·	·	6%	·
Cc1ccc2c(CN(C)CCOc3ccc(Br)cc3)cc(=O)oc2c1	·	·	·	13%	·
CCOC(=O)c1ccc2c(c1)n(CC)c(C)[n+]2CC	-4%	10%	-5%	?	?
Cc1cc(C)cc(NS(=O)(=O)c2ccc3[nH]cc(C(=O)NC4CCCCC4)c(=O)c3c2)c1	2%	·	-7%	?	-34%[59 µM]
COc1ccc(CCNC(=O)COc2ccc(-c3ccc(C#N)cc3)cc2)cc1	-14%	-14%	-6%	-15%	21%[59 µM]
CC(=O)Nc1sc(C)c(C)c1C(=O)OCC(=O)Nc1ccccc1	-9%	·	0%	6%	3%[59 µM]
CCOC(=O)C1CCCN(C(=O)Cc2ccc(N(Cc3ccccc3)C(=O)c3ccco3)cc2)C1 (stereo not drawn)	·	·	·	-14%	·
O=C(Nc1ccc(N2CCCCC2)cc1)c1cncc(Br)c1	2%	5%	-4%	?	79µM*
CN(C)Cc1ccccc1-c1cc(N(C)Cc2ccco2)ncn1	-2%	22%	-6%	3%	22%[0.501 µM]
N#Cc1cc2c(nc1SCc1ccncc1)CCC2	-10%	50µM*	3%	?	3.2µM*
